Screening results from PubChem BioAssay.
ERp5 block = inhibitors of human ERp5 | Q15084 | ERp5 insulin aggregation, absorbance 650 nm, 90 min | inhibition, % at 9.99 µM | hit rate 0.05% among 350,000;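 active = mean replicate inhibition above about 25%, with every replicate also reaching it, limit read from the data, passing the limit was not always enough; inconclusive = only one of those two criteria met; inactive = neither criterion met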
Target sequence (Q15084 whole entry, looked up): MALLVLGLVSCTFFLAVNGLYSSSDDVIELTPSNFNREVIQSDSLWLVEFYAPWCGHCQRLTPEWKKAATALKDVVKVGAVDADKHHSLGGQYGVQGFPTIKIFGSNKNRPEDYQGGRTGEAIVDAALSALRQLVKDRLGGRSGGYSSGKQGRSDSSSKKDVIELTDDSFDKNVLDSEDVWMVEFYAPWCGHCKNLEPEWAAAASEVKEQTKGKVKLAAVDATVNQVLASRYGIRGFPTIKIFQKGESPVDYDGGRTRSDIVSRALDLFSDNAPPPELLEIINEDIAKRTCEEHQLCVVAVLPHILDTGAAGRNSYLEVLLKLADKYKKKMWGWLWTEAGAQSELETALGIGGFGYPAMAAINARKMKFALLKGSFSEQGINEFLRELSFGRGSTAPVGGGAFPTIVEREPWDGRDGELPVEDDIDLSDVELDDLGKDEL
MLL AF4-AF9 inh = inhibitors of human MLL-AF4/AF9 interaction | P42568 | AlphaScreen, biotin-AF4 peptide binding to FLAG-AF9 | inhibition, % at 10 µM | hit rate 0.47% among 350,000 | AID 651704;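 active = every replicate reaching a set inhibition limit, whatever the replicate mean, cut at about 25% in these data; inconclusive = mean inhibition reaches that limit but some replicates miss it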
PDI turbidity = PDI (human) enzyme inhibition. P07237. PDI insulin aggregation turbidity, A650, 90 min. inhibition, % at 10 µM. hit rate 0.052% among 350,000;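 active = mean inhibition across replicates of 30% or more, whatever share of single replicates reach that level; inconclusive = mean inhibition below 30% while every single replicate reaches 30%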
ERAP1 inh = blocks human ERAP1 aminopeptidase activity. Q9NZ08. recombinant ERAP1, Leu-AMC fluorescence, 60 min. inhibition, % at 10.7 µM. hit rate 0.15% among 340,000. AID 652197;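 active = mean replicate inhibition of at least 30%, or all replicates individually reaching that 30% level; inactive = mean below 30% and not every replicate reaching it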
DENV2 CPE = protects cells from dengue virus 2 cytopathic effect; hit rate 1.7% among 350,000; DENV2-infected cells, cytopathic effect rescue, plate reader; AID 651640; CPE inhibition, % at 9.99 µM; in the data active = CPE inhibition above about 20%, passing the limit was not always enough; inconclusive = no clear call, values can overlap the other calls; tested in BHK-21 cells
Of the large screens only hits and unclear results are named; the others gave an inactive call; ! = not confirmed by another sample. Most compounds without a hit are left out; they make up all but 1.8% or so of the library.

O=S(=O)(O)c1cc(O)c(N=Nc2ccc(O)cc2O)c2ccccc12	MLL AF4-AF9 inh 34
Cc1cccc(N=[N+]([O-])c2cccc(C)n2)n1	DENV2 CPE 27
COc1ccc(S(=O)(=O)Nc2ccc3c(c2)C(=O)N([C@@H](C)CO)C[C@H](C)[C@@H](CN(C)Cc2ccc(C(=O)O)cc2)OCCCC[C@H](C)O3)cc1	DENV2 CPE 54 (no result: PDI turbidity)
COc1ccc(N2CCN(Cc3cc4c(cc3Br)OCCO4)CC2)cc1	MLL AF4-AF9 inh 27
C[C@@H]1CN([C@H](C)CO)C(=O)c2cccc(NC(=O)Nc3ccc4c(c3)OCO4)c2O[C@@H]1CN(C)Cc1ccc(-c2ccccc2)cc1	none (no result: PDI turbidity)
CCNC(=O)[C@H]1[C@H](CO)[C@H]2Cn3c(ccc(-c4ccncc4)c3=O)[C@@H]1N2CC1CC1	none (no result: PDI turbidity)
CC1(c2nnc(Cc3ccccc3)o2)CC(c2ccc([N+](=O)[O-])cc2)=NO1 (configuration not stated)	DENV2 CPE 31
C[C@@H]1CN([C@H](C)CO)C(=O)c2cc(C#Cc3ccccc3)cnc2O[C@@H]1CN(C)S(=O)(=O)c1ccccc1F	DENV2 CPE inconclusive (no result: PDI turbidity)
CO[C@H](C(=O)N(C)C[C@H]1OCc2ccccc2-c2c(n(C)c3ccccc23)C(=O)N([C@@H](C)CO)C[C@@H]1C)c1ccccc1	DENV2 CPE 26.4 (no result: PDI turbidity)
C(=C\c1ccc(C2[C@@H]3CN(Cc4cocn4)C[C@H]2N3)cc1)/c1ccccc1 (some centres not stated)	DENV2 CPE 30! (no result: ERp5 block, MLL AF4-AF9 inh, PDI turbidity, ERAP1 inh)
C[C@@H]1CN([C@@H](C)CO)C(=O)c2cc(NS(C)(=O)=O)ccc2O[C@@H](C)CCCCO[C@H]1CN(C)C(=O)c1ccncc1	DENV2 CPE 69 (no result: PDI turbidity)
COc1ccc(C)cc1NC(=O)C1CCN(S(=O)(=O)c2cccc3cccnc23)CC1	DENV2 CPE 28
CC(C)NC(=O)N(C)C[C@@H]1Oc2ccc(NC(=O)Nc3ccc4c(c3)OCO4)cc2C(=O)N([C@@H](C)CO)C[C@H]1C	none (no result: PDI turbidity)
O=C(O)CN1C(=O)C2(OCCO2)c2cc(Br)ccc21	none (no result: ERp5 block)
N#Cc1cccc(-c2ccc([C@H]3[C@@H](CO)N4CCCCN(C(=O)Nc5cccc(F)c5)C[C@@H]34)cc2)c1	none (no result: PDI turbidity)
CN(C)CC(=O)N1[C@H](CO)[C@H](c2ccc(C#CC3CCCC3)cc2)[C@@H]1C#N	none (no result: PDI turbidity)
CN(Cc1ccccc1)C(=O)c1ccc(NC(=O)Cc2ccc(NC(=O)C3CCN(C(=O)C4CCCCC4)CC3)cc2)cc1	none
COc1ccc(OC)c2cc3ccccc3cc12	none
COc1ccc(CN(C)C[C@@H]2OCCCC[C@H](C)Oc3ccc(NS(=O)(=O)c4ccc(F)cc4)cc3C(=O)N([C@@H](C)CO)C[C@H]2C)cc1	DENV2 CPE 59 (no result: PDI turbidity)
Cc1ccc(S(=O)(=O)NC2=C(N3CCN(Cc4ccccc4)CC3)C(=O)c3ccccc3C2=O)cc1	MLL AF4-AF9 inh 35 (no result: DENV2 CPE)
COc1ccc(S(=O)(=O)N(C)C[C@H]2Oc3ccc(NC(=O)Nc4ccc(F)cc4)cc3CC(=O)N([C@@H](C)CO)C[C@H]2C)cc1	DENV2 CPE 23.3 (no result: ERp5 block, MLL AF4-AF9 inh, PDI turbidity, ERAP1 inh)
O=[N+]([O-])c1ccccc1N=Nc1ccc(O)cc1O	none
Cc1ccc(S(=O)(=O)NC2=C(N3CCN(c4ccccc4F)CC3)C(=O)c3ccccc3C2=O)cc1	MLL AF4-AF9 inh 35
C[C@@H]1CN([C@H](C)CO)C(=O)c2cc(NC(=O)Nc3ccc(C(F)(F)F)cc3)ccc2O[C@@H](C)CCCCO[C@@H]1CN(C)Cc1ccccc1	none (no result: PDI turbidity)
CCOC(=O)C1CCN(S(=O)(=O)c2ccc3c(c2)CC(=O)N3C)CC1	ERAP1 inh 101
O=C(Cc1ccc(NC(=O)C2CCCN(C(=O)C3CCCCC3)C2)cc1)Nc1cccc(C(=O)N2CCCC2)c1 (configuration not stated)	none
Cc1ccc2c(c1)c1c(n2CC(O)CNC2CCCC2)CCCC1 (configuration not stated)	DENV2 CPE 27 (no result: MLL AF4-AF9 inh)
COc1ccccc1C=NNC(=O)C(=O)NN=Cc1ccccc1OC	none
CC/C(=C(\c1ccccc1)c1ccc(OCCN(C)C)cc1)c1ccccc1	MLL AF4-AF9 inh 30!
O=C(NCCN1C(=O)S/C(=C\c2ccccc2Cl)C1=O)C1=COCCO1	none
C/C=C/c1ccc2c(c1)[C@H]1[C@H](CCN1Cc1ccc(F)cc1)[C@H](CO)N2	DENV2 CPE 37.9 (no result: PDI turbidity)
Cc1ccccc1S(=O)(=O)N1CC(=O)N2[C@H](CO)[C@@H](c3ccc(C#CCN(C)C)cc3)[C@H]2C1	DENV2 CPE 43 (no result: PDI turbidity)
CN(C)CCCNc1oc(-c2ccc(Cl)cc2)nc1S(=O)(=O)c1ccccc1	DENV2 CPE 39
O=C(Nc1ccccc1)N1CCCCN2[C@@H](CO)[C@@H](c3ccc(Br)cc3)[C@@H]2C1	DENV2 CPE 33 (no result: PDI turbidity)
CCC(=O)N[C@H]1C=C[C@H](CC(=O)NCc2ccc(OC)cc2)O[C@@H]1CO	none (no result: PDI turbidity)
C[C@@H]1CCCCO[C@H](CN(C)Cc2ccc(C(=O)O)cc2)[C@H](C)CN([C@@H](C)CO)C(=O)c2cc(NC(=O)NC3CCCCC3)ccc2O1	none (no result: PDI turbidity)
N#C[C@@H]1[C@@H](c2ccc(-c3cncnc3)cc2)[C@H](CO)N1C(=O)C1CCOCC1	none (no result: PDI turbidity)
COc1ccc2c3c(n(C)c2c1)[C@H](CO)N(CC1CC1)CC31CCN(Cc2nccs2)CC1	DENV2 CPE 45.2 (no result: ERp5 block, PDI turbidity, ERAP1 inh)
COc1ccccc1OCCNC(=O)C1CCCCC1	ERAP1 inh 32
C[C@H](c1ccccc1)N1C[C@@H](COCc2ccccc2)Oc2cccc(Oc3ccc(C(C)(C)C)cc3)c2S1(=O)=O	DENV2 CPE 85 (no result: PDI turbidity, ERAP1 inh)
CC1(C(=O)NS(=O)(=O)Cc2ccccc2)CCN1C(=O)c1ccc(C2CCCCC2)cc1 (configuration not stated)	none
COc1ccc(CC2(C)OC(c3ccc([N+](=O)[O-])cc3)=NN2C(C)=O)cc1 (configuration not stated)	MLL AF4-AF9 inh 27
C[C@H](CO)N1C[C@H](C)[C@@H](CN(C)S(=O)(=O)c2cn(C)cn2)Oc2ccc(NC(=O)Nc3ccccc3)cc2CC1=O	none (no result: PDI turbidity)
COc1ccc(-c2cc3ccccc3c(=O)o2)cc1	none (no result: PDI turbidity)
c1ccc2c3c([nH]c2c1)CCNC3	MLL AF4-AF9 inh 25
C[C@@H]1CN([C@H](C)CO)C(=O)c2cc(NC(=O)Nc3ccc4c(c3)OCO4)ccc2O[C@@H]1CN(C)Cc1ccc(-c2ccccc2)cc1	none (no result: PDI turbidity)
O=C(c1cccnc1)N1C[C@@H]2[C@H](c3ccccc31)[C@H](CO)N2C(=O)C1CC1	none (no result: PDI turbidity)
C[C@H]1CN([C@@H](C)CO)C(=O)c2cc(NC(=O)CCCN(C)C)ccc2O[C@@H]1CN(C)S(=O)(=O)c1cn(C)cn1	DENV2 CPE 38 (no result: PDI turbidity)
Oc1ccc(/C=C/c2nc(-c3ccccc3O)n(-c3ccccc3)n2)cc1	PDI turbidity 48.2 (no result: ERp5 block, MLL AF4-AF9 inh, ERAP1 inh, DENV2 CPE)
CC(C)C#Cc1ccc([C@H]2[C@@H](CO)N3CCCCN(CC4CC4)C[C@@H]23)cc1	none (no result: PDI turbidity)
